Key:
Experiment in all cases: PBM binding z-score (relative to random genomic background probes); higher = stronger binding; sequences stand for … in GC…GCGATTGACAGCGTAGAATGAAGG
[1] = system: FXR:RXRa (NR concentration 270 nM, RXRa partner concentration 90 nM)
Procedure, shortened: (§1)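 Each nuclear receptor dimer, without ligand, was incubated for 1 h on custom Agilent 4×180K protein-binding microarrays. Binding was detected with antibodies against each partner (one per run), and scanned fluorescence was regression-normalized. The binding z-scores are referenced to random human genomic background probes.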

[2] = system: LXRa:RXRa (NR concentration 270 nM, RXRa partner concentration 90 nM)
Procedure, shortened: as §1

[3] = system: LXRa homodimer (NR concentration 270 nM)
Procedure, shortened: as §1

[4] = system: LXRb:RXRa (NR concentration 270 nM, RXRa partner concentration 90 nM)
Procedure, shortened: as §1

[5] = system: LXRb homodimer (NR concentration 270 nM)
Procedure, shortened: as §1

[6] = system: PPARa:RXRa (NR concentration 270 nM, RXRa partner concentration 90 nM)
Procedure, shortened: as §1

[7] = system: PPARg:RXRa (NR concentration 180 nM, RXRa partner concentration 90 nM)
Procedure, shortened: as §1

[8] = system: PPARg:RXRa 270nM:90nM, anti-RXR (NR concentration 270 nM, RXRa partner concentration 90 nM)
Procedure, shortened: as §1

[9] = system: PPARg:RXRa 30nM:10nM, anti-RXR (NR concentration 30 nM, RXRa partner concentration 10 nM)
Procedure, shortened: as §1

[10] = system: PPARg:RXRa 90nM:30nM, anti-RXR (NR concentration 90 nM, RXRa partner concentration 30 nM)
Procedure, shortened: as §1

| Sequence | PBM binding z-score [1] | PBM binding z-score [2] | PBM binding z-score [3] | PBM binding z-score [4] | PBM binding z-score [5] | PBM binding z-score [6] | PBM binding z-score [7] | PBM binding z-score [8] | PBM binding z-score [9] | PBM binding z-score [10] |
| --- | --- | --- | --- | --- | --- | --- | --- | --- | --- | --- |
| GCGACTGGGGCATCAGCAGGGTACCATAACTTAA | -0.653 | -0.542 | -0.531 | 0.192 | -0.913 | 0.58 | 0.759 | 0.382 | -0.46 | -0.166 |
| CGTCCAAGGTCAGCAGGTCAGTGAGAGCGACGTG | 5.85 | 4.1 | 0.541 | 2.94 | -0.239 | 4.74 | 4.1 | 4.36 | 1.29 | 2.94 |
| ACTTACGGTTCAACGAGGTTATAGCACGCGTATA | 2.96 | 3.15 | 1.07 | 2.64 | 0.606 | 3.49 | 1.09 | 1.32 | 0.521 | 1.03 |
| ATATGTAGGTTAAGGGTCATTCATGTTGGTTCGC | 5.05 | 4.86 | 3.12 | 4.48 | 1.33 | 6.66 | 11.6 | 9.59 | 9.79 | 10.5 |
| CCTTGCGGGTCACGAGGTTATAGCACGACGAGCG | 6.38 | 4.25 | 0.382 | 3.71 | -0.139 | 5.87 | 7.48 | 6.95 | 4.06 | 5.86 |
| AGAATGAGGTTACCAACGATCAGGGAAACGCTTG | 1.58 | 5.96 | -0.334 | 2.43 | -0.375 | 3.66 | 2.78 | 2.43 | 0.844 | 1.7 |
| GCTTACGGGCCAAAGGTTATAGCATGAATAGAAT | 1.52 | 1.75 | -0.0531 | 2.24 | -0.287 | 4.59 | 8.48 | 7.11 | 6.58 | 7.83 |
| ACTAGCAGGCCAAGGGTAACTCAAGATTAGTCCG | -0.105 | 0.773 | -0.457 | -0.0796 | -0.553 | 1.83 | 3.38 | 4.86 | 2.86 | 4.78 |
| TCTAGTAGGCCAGAGGGTCACTCAAGAGGTACGG | 0.984 | 1.06 | -0.235 | 1.23 | -0.774 | 3.17 | 4.36 | 5.3 | 4.21 | 5.28 |
| CCTGCTAGGTCATGTTCAGCTAATCTACAGTATG | 3.33 | 2.25 | 0.437 | 1.65 | 0.467 | 2.69 | 1.36 | 1.91 | 0.403 | 1.16 |
| CCAGACAGGTGAAACGTAACTCAGTCTGGTACGC | -0.253 | -0.0571 | -0.351 | -0.105 | -0.651 | 0.658 | 0.947 | 0.946 | -0.101 | 0.589 |
| CCTACTGGGCCATAAAGGTCATTGATGCCGATAA | 3.55 | 4.42 | 3.57 | 4.21 | 0.574 | 4.79 | 4.32 | 4.68 | 2.1 | 4.45 |
| TCTCGGAGGACTCGAAAGGTCAGAGCTCGACATC | 1.95 | 2.86 | 1.04 | 2.66 | -0.682 | 3.21 | 0.567 | 2.34 | 2.29 | 1.88 |
| GCTAGTTGGTCAATAAAAGGTCACACACCGGTCG | 3.63 | 5.13 | 6.33 | 4.53 | 0.973 | 4.39 | 2.18 | 3.93 | 1.16 | 2.9 |
| AGAATGAGGTTATACATAGATCAGGGAAGAAAGT | 1.88 | 2.05 | 0.223 | 1.56 | 0.151 | 3.07 | 2.28 | 1.87 | 0.974 | 1.4 |
| CCTAGCAGGCCAGGGTCATTCAAGCATTTCGCTT | 2.69 | 2.29 | -0.0917 | 2.54 | -0.65 | 3.66 | 0.697 | 1.82 | -0.631 | 0.991 |
| CGTGAAAGTTCAAGGTAACGTAACAGAAAGCAGC | 5.94 | 5.62 | 2.82 | 3.12 | 0.85 | 4.54 | 3.2 | 4.01 | 1.51 | 3.03 |
| TCTGCTAGGTCAGTTGGTCAGCTAACGAGCTGCC | 0.844 | 0.445 | -0.44 | 0.299 | 0.673 | 1.29 | 0.575 | 1.83 | 1.27 | 1.66 |
| ACTCGGAGGAAAAAGGTCAGAGCTACGCCAGTGA | 2.49 | 3 | 0.501 | 2.45 | -0.26 | 3.73 | 2.6 | 3.2 | 1.2 | 2.74 |
| GATACAGGGTCAGCTAGACGCCAGAGTATGGAAA | 4.79 | 2.3 | -0.39 | 2.07 | -0.431 | 4.71 | 3.71 | 3.1 | 0.594 | 1.97 |
| TCATATAGGTAATACAGTTGAAAGTCGGCATCTA | 1.56 | 1.24 | 0.63 | 1.2 | 0.422 | 1.56 | 1.32 | 2.56 | 4.01 | 3.39 |
| TCTACTTGGTCAAAGGTCACACACTCGAAATGCG | 6.58 | 5.85 | 4.37 | 5.9 | 2.26 | 6.72 | 11.9 | 9.98 | 10.5 | 11 |
| TCATATAGGTAAACAGGTGATAGTCCGTAAGTTA | 0.91 | 0.907 | 0.318 | 0.806 | -0.237 | 1.73 | 2.35 | 3.2 | 4.04 | 3.64 |
| CTTACTGGGCCAAGGTCATTGATCAGTCAAAGCA | 3.38 | 3.5 | 1.27 | 3.15 | 0.239 | 4.7 | 6.21 | 5.67 | 3.67 | 5.42 |

From the supplement of paper PMC6555819
